Source: PubChem BioAssay AID1159580 (chemical genetic matrix, 2015)
Where “and” joins values, the source holds several entries; their conditions need not be identical. Equal entries are not always repeated. Among all 5,500 compounds or so, about 2,000 (36%) were called active. Roughly 18% stayed inconclusive and do not appear here. No stated cut-off is given here; in the data, active means normalized growth mostly below about 0.91 (no sharp cut-off); inconclusive means no clear call, values can overlap the other calls; inactive means mostly above about 0.92. This is one part of the list.

Test: chemical genetic growth profiling, strain panel (AID 1159580);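 further: tested at 20 µM; growth read once vehicle control cultures reached saturation at 30 °C; 1 = growth at the plate median or of vehicle wells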
Settings: S. cerevisiae deletion strains, growth OD

Measured: normalized growth

COc1cc(C(=O)NCc2ccc(OCCN(C)C)cc2)cc(OC)c1OC
inactive: locus YAL013W, strain DEP1, stronger effect = lower value 1 | locus YAL021C, strain ccr4, stronger effect = lower value 0.993 | locus YAL026C, strain drs2, stronger effect = lower value 0.998 | locus YAL030W, strain snc1, stronger effect = lower value 1 | locus YBL061C, strain skt5, stronger effect = lower value 0.981 | locus YBR009C, strain hhf1, stronger effect = lower value 1 | locus YBR021W, strain FUR4, stronger effect = lower value 1.03 | locus YBR023C, strain chs3, stronger effect = lower value 0.985 | locus YBR171W, strain sec66, stronger effect = lower value 0.999 | locus YBR229C, strain ROT2, stronger effect = lower value 0.951 | locus YBR231C, strain swc5, stronger effect = lower value 0.99 | locus YBR279W, strain paf1, stronger effect = lower value 1 | locus YCL011C, strain gbp2, stronger effect = lower value 1.01 | locus YCL016C, strain dcc1, stronger effect = lower value 0.98 | locus YCL029C, strain bik1, stronger effect = lower value 0.977 | locus YCL061C, strain MRC1, stronger effect = lower value 1 | locus YCL069W, strain vba3, stronger effect = lower value 0.995 | locus YCR088W, strain abp1, stronger effect = lower value 0.99 | locus YDL005C, strain med2, stronger effect = lower value 1.01 | locus YDL035C, strain GPR1, stronger effect = lower value 1.01 | locus YDL040C, strain nat1, stronger effect = lower value 1.02 | locus YDL074C, strain BRE1, stronger effect = lower value 0.951 | locus YDL101C, strain DUN1, stronger effect = lower value 0.973 | locus YDL134C, strain PPH21, stronger effect = lower value 0.996 | locus YDL185W, strain tfp1, stronger effect = lower value 0.979 | locus YDL192W, strain arf1, stronger effect = lower value 0.982 | locus YDR001C, strain nth1, stronger effect = lower value 1 | locus YDR069C, strain doa4, stronger effect = lower value 1 | locus YDR101C, strain arx1, stronger effect = lower value 0.93 | locus YDR137W, strain rgp1, stronger effect = lower value 1.01 | locus YDR150W, strain NUM1, stronger effect = lower value 0.974 | locus YDR159W, strain sac3, stronger effect = lower value 0.953 | locus YDR162C, strain NBP2, stronger effect = lower value 1.01 | locus YDR195W, strain ref2 0.997 | locus YDR297W, strain sur2, stronger effect = lower value 0.981 | locus YDR318W, strain mcm21, stronger effect = lower value 0.992 | locus YDR334W, strain swr1, stronger effect = lower value 0.99 | locus YDR335W, strain msn5, stronger effect = lower value 0.982 | locus YDR388W, stronger effect = lower value 0.988 | locus YDR392W, strain spt3, stronger effect = lower value 0.833 | locus YDR502C, strain sam2, stronger effect = lower value 0.985 | locus YEL003W, strain gim4, stronger effect = lower value 1 | locus YEL037C, strain rad23, stronger effect = lower value 0.988 | locus YEL061C, strain CIN8 (second series), stronger effect = lower value 0.978 | locus YEL061C, strain CIN8, stronger effect = lower value 0.978 | locus YER015W, strain faa2, stronger effect = lower value 0.991 | locus YER016W, strain bim1, stronger effect = lower value 0.994 | locus YER110C, stronger effect = lower value 0.984 | locus YER111C, strain swi4, stronger effect = lower value 0.982 | locus YER155C, strain BEM2 (second series), stronger effect = lower value 0.988 | locus YER155C, strain BEM2, stronger effect = lower value 0.996 | locus YER167W, strain BCK2, stronger effect = lower value 0.997 | locus YFR010W, strain ubp6, stronger effect = lower value 1 | locus YGL078C, strain dbp3, stronger effect = lower value 0.981 | locus YGL086W, strain mad1, stronger effect = lower value 0.966 | locus YGL167C, strain pmr1, stronger effect = lower value 1 | locus YGL173C, strain kem1, stronger effect = lower value 1 | locus YGL227W, strain vid30, stronger effect = lower value 1.01 | locus YGL240W, strain doc1, stronger effect = lower value 0.984 | locus YGL248W, strain PDE1, stronger effect = lower value 0.975 | locus YGL253W, strain hxk2, stronger effect = lower value 0.993 | locus YGR078C, strain PAC10, stronger effect = lower value 0.963 | locus YGR135W, strain pre9, stronger effect = lower value 1.06 | locus YGR229C, strain SMI1, stronger effect = lower value 1.02 | locus YGR252W, strain gcn5, stronger effect = lower value 1.03 | locus YHR013C, strain ard1, stronger effect = lower value 0.949 | locus YHR027C, strain rpn1, stronger effect = lower value 0.979 | locus YHR030C, strain SLT2, stronger effect = lower value 0.985 and 0.966 | locus YHR079C, strain IRE1 (second series), stronger effect = lower value 0.976 | locus YHR079C, strain IRE1, stronger effect = lower value 0.976 | locus YHR094C, strain hxt1, stronger effect = lower value 0.979 | locus YHR129C, strain ARP1, stronger effect = lower value 0.995 | locus YHR142W, strain chs7, stronger effect = lower value 0.982 | locus YHR200W, strain rpn10, stronger effect = lower value 0.983 | locus YIL066C, strain RNR3, stronger effect = lower value 0.963 | locus YIL073C, strain SPO22, stronger effect = lower value 1.04 | locus YIL125W, strain kgd1, stronger effect = lower value 0.976 | locus YIR030C, strain dcg1, stronger effect = lower value 0.989 | locus YJL092W, strain hpr5, stronger effect = lower value 0.997 | locus YJL095W, strain BCK1 (second series), stronger effect = lower value 0.988 | locus YJL095W, strain BCK1, stronger effect = lower value 0.991 and 0.995 | locus YJL115W, strain asf1, stronger effect = lower value 0.993 | locus YJL129C, strain trk1, stronger effect = lower value 0.981 | locus YJL134W, strain LCB3, stronger effect = lower value 0.993 | locus YJL154C, strain vps35, stronger effect = lower value 1.02 | locus YJL164C, strain tpk1, stronger effect = lower value 1 | locus YJL166W, strain qcr8, stronger effect = lower value 0.988 | locus YJL168C, strain set2, stronger effect = lower value 0.979 | locus YJL187C, strain SWE1 (second series), stronger effect = lower value 0.953
